JMJD2A Tudor inh – inhibitors of human JMJD2A Tudor domain; O75164; AlphaScreen JMJD2A-Tudor / H3K4me3 peptide binding; Potency, µM (top dose mostly 114 µM), usual class: inhibitors; 390,000 compounds, 4.4% hits; note: nearly all actives have a fitted effect of over 50% in size
Six1-Eya2 blk – Six1/Eya2 interaction inhibition; Q15475+O00167; AlphaScreen GST-Six1/His-Eya2 binding, biochemical; hits give low values; activity change, % (concentration not given with the values); 360,000 compounds, 0.56% hits; AID 651725; in the data active = activity change below about -65%; inconclusive = mostly about -30% to -63%
Target sequence (O00167 whole entry, looked up): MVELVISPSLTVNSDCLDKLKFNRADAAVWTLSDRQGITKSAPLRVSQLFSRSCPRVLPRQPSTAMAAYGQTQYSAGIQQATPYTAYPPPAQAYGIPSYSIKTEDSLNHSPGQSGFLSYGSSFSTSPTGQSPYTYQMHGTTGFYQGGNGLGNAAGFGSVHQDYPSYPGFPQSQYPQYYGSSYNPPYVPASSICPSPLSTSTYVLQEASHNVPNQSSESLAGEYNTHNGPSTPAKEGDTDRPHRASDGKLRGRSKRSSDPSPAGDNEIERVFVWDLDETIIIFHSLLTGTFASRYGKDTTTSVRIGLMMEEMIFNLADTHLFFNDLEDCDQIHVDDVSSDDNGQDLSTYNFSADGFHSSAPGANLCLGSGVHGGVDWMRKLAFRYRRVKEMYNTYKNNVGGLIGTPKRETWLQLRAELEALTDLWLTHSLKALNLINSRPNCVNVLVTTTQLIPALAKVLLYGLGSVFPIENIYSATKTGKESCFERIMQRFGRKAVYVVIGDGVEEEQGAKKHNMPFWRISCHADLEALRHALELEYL
Target sequence (Q15475 whole entry, looked up): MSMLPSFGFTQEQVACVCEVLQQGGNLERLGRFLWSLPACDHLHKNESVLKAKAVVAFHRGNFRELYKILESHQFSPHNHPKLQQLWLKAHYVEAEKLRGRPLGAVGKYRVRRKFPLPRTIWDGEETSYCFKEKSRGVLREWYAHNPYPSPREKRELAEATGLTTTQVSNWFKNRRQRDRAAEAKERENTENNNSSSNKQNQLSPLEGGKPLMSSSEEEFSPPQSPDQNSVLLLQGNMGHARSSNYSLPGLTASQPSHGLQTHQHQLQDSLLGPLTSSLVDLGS
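Homogeneous AlphaScreen proximity assay pairing GST-Six1 with His-tagged Eya2 (added as 5X mix: 250 nM and 500 nM) in 50 mM Tris pH 8.0, 300 mM NaCl, 1 mM TCEP. Glutathione donor and nickel acceptor beads; 1 h, 37 °C, dark.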
CtBP-E1A blk – CtBP/E1A binding inhibition; activity change, % (no concentration beside the values); AID 651724; AlphaScreen GST-E1A/His-CtBP binding, 1536-well; hits give low values; 340,000 compounds, 0.49% hits; in the data active = activity change below about -65%; inconclusive = mostly about -30% to -63%
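AlphaScreen with 125 nM GST-E1A and 125 nM His-CtBP (5X stocks) in Tris pH 8.0, 300 mM NaCl, BSA, Tween 20, TCEP. Compounds preincubated 2 h at 37 deg C, then glutathione donor/nickel acceptor beads added for 1 h at 37 deg C in dark.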
G9a block – G9a (human) methyltransferase inhibition | Q96KQ7 | G9a H3K9 monomethylation, AlphaScreen, 2 h | Potency, µM (top dose mostly 102 µM), hits mostly inhibitors | 350,000 compounds, 8.8% hits | AID 504332; note: nearly all actives have a fitted effect of over 75% in size
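Compounds were preincubated with 20 nM G9a for 15 min, after which biotinylated H3K9 peptide (500 nM) and SAM (20 uM) started a 2 h room-temperature reaction. Monomethylated product was quantified by antibody-based AlphaScreen chemiluminescence.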
BAZ2B block – inhibitors of human BAZ2B bromodomain. AID 504333. AlphaScreen BAZ2B-H3K14Ac peptide displacement. 360,000 compounds, 4.4% hits. Potency, µM (doses to about 114 µM), hits mostly inhibitors; note: nearly all actives have a fitted effect of over 60% in size
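Compounds, titrated to a top concentration of 110 uM, were incubated 30 min at room temperature with preformed BAZ2B/acetyl-K14 H3 peptide complex (50 nM each). Proximity signal was measured by AlphaScreen after 20 min with beads.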
HP1b binding inh – blocks HP1-beta chromodomain binding to methylated histone tails; P83916; AlphaScreen HP1-beta / biotin-H3K9me3 peptide binding; Potency, µM (doses to about 114 µM), usual class: inhibitors; 390,000 compounds, 0.56% hits; note: nearly all actives have a fitted effect of over 70% in size
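HP1-beta protein (50 nM final) preincubated 30 min at room temperature with biotinylated H3(1-18)K9me3 peptide (50 nM) in PBS pH 7.4, 0.01% Tween-20, then compound added for 30 min. AlphaScreen streptavidin donor/nickel chelate acceptor beads (10 ug/mL final), 30 min dark, luminescence read.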
Large screens that a line does not name were inactive. Hits are enriched below; roughly 10% of the tested compounds scored in any of these assays. Unless noted, calls come from the whole dose curve; as a rule, active = well fitted inhibition curve with a large enough effect; inconclusive = small, poorly fitted or top-dose-only effect; inactive = no such curve, though single readings can be large or run the other way.

CN(Cc1ccccc1)C(=O)C1CCN(S(=O)(=O)c2cccc3nsnc23)CC1	JMJD2A Tudor inh 14µM
CC(=O)Nc1ccc(NC(=O)CC2Sc3ccccc3NC2=O)cc1 (stereo not given)	G9a block inconclusive (no result: Six1-Eya2 blk, CtBP-E1A blk)
COc1ccc(-c2ccc(SCC(=O)Nc3nccs3)nn2)cc1OC	JMJD2A Tudor inh inconclusive
CCOc1ccccc1CNC(=O)C1CCN(S(=O)(=O)c2ccc3c(ccn3C)c2)CC1	none (no result: Six1-Eya2 blk, CtBP-E1A blk)
COc1ccc(CCNCC(O)COc2c(C)cccc2C)cc1OC (stereo not given)	JMJD2A Tudor inh inconclusive, BAZ2B block 50µM, HP1b binding inh inconclusive
O=[N+]([O-])c1cccc(N/N=C/c2cccc(O)c2O)c1	G9a block 22µM, BAZ2B block inconclusive
COc1ccc(OC(C)C(=O)Nc2ccc([N+](=O)[O-])cc2)cc1 (stereo not given)	none
O=C(Nc1nc2ccsc2c(=O)s1)c1ccco1	JMJD2A Tudor inh 35µM, G9a block 40µM, BAZ2B block inconclusive, HP1b binding inh inconclusive
CCC(C)NC(=O)c1c(C)oc2ncn(CC(C)C)c(=O)c12 (stereo not given)	none (no result: Six1-Eya2 blk, CtBP-E1A blk)
N#C/C(=C\C1=C(N2CCOCC2)C(=C/c2cccc([N+](=O)[O-])c2)/CC1)C(=O)Nc1ccccc1F	G9a block 2.5µM, BAZ2B block 1.3µM, HP1b binding inh inconclusive
Cc1cncn1CCc1nc2c3ccccc3nc(SCC(=O)Nc3ccccc3F)n2n1	none (no result: Six1-Eya2 blk, CtBP-E1A blk)
Cc1cc(C)cc(C(=O)NC(=S)Nc2ccc(Cc3ccncc3)cc2)c1	JMJD2A Tudor inh inconclusive, G9a block 22µM, BAZ2B block inconclusive, HP1b binding inh inconclusive
COC(=O)C(C)Sc1ncnc2c1c(-c1ccccc1)cn2-c1ccc(F)cc1 (stereo not given)	none (no result: Six1-Eya2 blk, CtBP-E1A blk)
OC(C#CCN1CCCC1)(c1ccccc1)c1cccnc1 (stereo not given)	JMJD2A Tudor inh 28µM, CtBP-E1A blk inconclusive, G9a block 8.9µM, BAZ2B block 79µM
CCOC(=O)c1ccc(S(=O)(=O)N2CC(=O)Nc3ccccc32)cc1	G9a block 10µM
Oc1cccc(Nc2nc(O)c(/C=C3\C=Nc4ccccc43)s2)c1	CtBP-E1A blk inconclusive, G9a block 50µM, BAZ2B block inconclusive
COc1ccc(NC2CCCN(C(=O)c3cc4ncccn4n3)C2)cc1 (stereo not given)	G9a block 35.5µM
CCOC(=O)c1ccc(NC(=O)CC2C(=O)N(c3ccc(F)cc3)C(=O)N2Cc2ccc(C)cc2)cc1 (stereo not given)	none (no result: Six1-Eya2 blk, CtBP-E1A blk)
COc1ccc(-c2cc3nc(C)c(CCC(=O)NC(C)c4ccccc4)c(C)n3n2)c(OC)c1 (stereo not given)	BAZ2B block inconclusive (no result: Six1-Eya2 blk, CtBP-E1A blk)
CCOc1cc(/C=N\NC(=O)OC(C)(C)C)ccc1OC(=O)c1ccco1	JMJD2A Tudor inh 20µM (no result: BAZ2B block)
O=C(Nc1ccc(SC(F)F)cc1)c1cc(-c2ccc3c(c2)OCCO3)on1	none (no result: Six1-Eya2 blk, CtBP-E1A blk)
COc1ccc(Br)cc1C1CC(=O)N2CN(Cc3ccccc3)CSC2=C1C#N (stereo not given)	JMJD2A Tudor inh inconclusive, G9a block 1.41µM
O=C(NCc1ccccc1F)C12CC3CC(CC(C3)C1)C2	none (no result: G9a block, BAZ2B block)
O=C(CCN1C(=O)/C(=C/c2ccc3c(c2)OCO3)SC1=S)Nc1ccc(C(=O)O)cc1	JMJD2A Tudor inh 44.7µM, BAZ2B block 35.5µM, HP1b binding inh inconclusive
CCCCn1c(SCC(=O)c2ccc3c(c2)OCCO3)nnc1-c1ccoc1C	JMJD2A Tudor inh inconclusive, G9a block inconclusive, BAZ2B block 89µM
N#Cc1ccc(Nc2ccccc2)c(N)c1	none (no result: G9a block)
CCn1c(-c2csc3ccccc23)n[nH]c1=S	JMJD2A Tudor inh 13µM, G9a block 2.2µM
Clc1ccccc1Cn1nnc2c(N3CCCC3)ncnc21	none
COc1ccccc1N1CCN(C(=O)c2oc3ccccc3c2N)CC1	JMJD2A Tudor inh inconclusive, G9a block inconclusive (no result: Six1-Eya2 blk, CtBP-E1A blk)
COc1ccc(CCNc2ccncn2)cc1OC	none
O=C(NCCCOc1cccc(CN2CCCCC2)c1)c1ccc(Cl)c(Cl)c1	JMJD2A Tudor inh 3.5µM, G9a block 10µM, BAZ2B block inconclusive, HP1b binding inh inconclusive
O=C(COC(=O)c1ccccn1)Nc1ccccc1Cl	JMJD2A Tudor inh 32µM, G9a block 10µM, BAZ2B block inconclusive
Cc1sc2ncnc(N/N=C/c3ccccc3O)c2c1C	JMJD2A Tudor inh inconclusive, Six1-Eya2 blk -86.1, CtBP-E1A blk -87.6, BAZ2B block 35.5µM
COc1ccc(C(C(=O)NC2CCCC2)N(C(=O)c2ccco2)c2ccc(OC)c(OC)c2)cc1 (stereo not given)	none
CCc1nn(CC(=O)NCCc2ccc(SC)cc2)c(=O)c2cc3sccc3n12	none (no result: Six1-Eya2 blk, CtBP-E1A blk)
O=C(CN(Cc1ccccc1)S(=O)(=O)c1ccc2c(c1)OCCO2)N/N=C/c1ccc(F)cc1	none
CCCOc1ccc(C(=O)NNC(=S)NC(=O)c2ccccc2)cc1	JMJD2A Tudor inh inconclusive, G9a block inconclusive (no result: CtBP-E1A blk)
C/C(=N\NC(=O)CSCc1ccccc1Cl)c1cc(O)ccc1O	JMJD2A Tudor inh inconclusive, Six1-Eya2 blk inconclusive, BAZ2B block 40µM, HP1b binding inh inconclusive (no result: G9a block)
Cc1sc(N=Nc2ccc(N(C)C)cc2)[n+]([O-])c1C	Six1-Eya2 blk inconclusive (no result: JMJD2A Tudor inh, G9a block, BAZ2B block, HP1b binding inh)
CCc1nn(CC(=O)NCCC(C)C)c(=O)c2cc3occc3n12	none (no result: Six1-Eya2 blk, CtBP-E1A blk)
CCCn1nnnc1NCc1ccc(N2CCCC2)cc1	G9a block 3.5µM
COc1ccc(OC)c(C2C3=C(N=C4SCC(=O)N42)c2ccccc2CC3)c1 (stereo not given)	JMJD2A Tudor inh inconclusive, G9a block inconclusive, BAZ2B block 50µM
COc1ccccc1NC(=S)NCc1ccc2c(c1)cc(C)n2C	JMJD2A Tudor inh 50µM, CtBP-E1A blk inconclusive, G9a block inconclusive, BAZ2B block 25µM, HP1b binding inh inconclusive
CC(=O)c1ccc(NC(=O)c2cc3c([nH]c2=O)CC(c2ccccc2)CC3=O)cc1 (stereo not given)	none (no result: Six1-Eya2 blk, CtBP-E1A blk)
